Yp Topo-I inh: Yersinia pestis topoisomerase I inhibitors, primary screen, biochemical, cleavage product accumulation, plate reader, single point; DNA topoisomerase I (Yersinia pestis CO92); Y. pestis Topo-I cleavage product accumulation; activity, % at 10 µM; hit rate 0.064% among 360,000; in the data active = activity above about 50%, passing the limit was not always enough
PrP UTR inh: inhibition of PrP 5' UTR reporter expression | cell-based PrP 5' UTR mRNA reporter, plate reader | inhibition, % (test concentration not listed) | hit rate 0.35% among 340,000 | AID 488862, 2010; in the data active = inhibition above about 52%; note: 0 = median of the neutral control wells
PrPC TRFRET: inhibitors of human cell surface prion protein PrPC, primary screen, cell-based, TR-FRET | TR-FRET read-out | hit rate 0.43% among 370,000 | inhibition, % at 13.8 µM; in the data active = inhibition above about 24%; note: 0% = median of the test wells and 100% = reference compound wells
CCHFV vOTU inh: CCHFV vOTU protease inhibitors, primary screen, biochemical, Pep-AMC substrate, fluorescence; inhibition, % at 11.5 µM; hit rate 0.55% among 370,000; AID 651958, 2012; in the data active = inhibition above about 30%; note: 0% = vehicle wells with enzyme and 100% = no enzyme wells
PfHsp40 yeast: rescue of yeast from PfHsp40 toxicity, primary screen, S. cerevisiae, ATP luminescence; AID 504582, 2011; growth rescue, % at 12.5 µM; hit rate 0.68% among 340,000; S. cerevisiae expressing PfHsp40, growth rescue; in the data active = growth rescue above about 28%, passing the limit was not always enough;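 note: yeast W303a lacking pdr1 and pdr3 grown in galactose medium; growth measured after three days at 30 °C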
BJeLR viability: MLPCN primary cell-based screen for lethality selective to Ras in HRASV12 cells. inhibition, % (test concentration not listed). hit rate 0.17% among 300,000. BJeLR (HRASV12) viability, CellTiter-Glo ATP luminescence, 48 h; in the data active = inhibition above about 50%
PrP UTR cherry: prion 5' UTR mRNA inhibition, cherry-pick retest; cell-based prion protein 5' UTR reporter, plate reader; hit rate 48% among 1,100; shares compounds with PrP UTR inh; inhibition, % at 2.5 µM; AID 504592, 2011; in the data active = inhibition above about 54%
The depositor's hits bear a star. In the library only some 2% were active in any assay of this set; here they are far more common.

`CC(=NNC(=S)N(Cc1ccccn1)Cc1ccccn1)c1cnccn1` gave Yp Topo-I inh 7.9, PrP UTR inh 79.9*, PrPC TRFRET 1.0, CCHFV vOTU inh 13.5, PfHsp40 yeast 112.5* and PrP UTR cherry 58.0*.
`COC(=O)c1ccc2nc(-c3ccco3)c(Cc3ccsc3)n2c1` gave PrPC TRFRET -1.8 and CCHFV vOTU inh 1.8.
`Cc1ccc(-n2cccn2)c(CN2CCCC(CNC(=O)c3ccc(F)cc3)C2)c1` (stereo not drawn) gave Yp Topo-I inh -11.4, PrP UTR inh 80.0*, PrPC TRFRET -12.2, CCHFV vOTU inh 3.0, PfHsp40 yeast -1.3, BJeLR viability 5.1 and PrP UTR cherry 1.2.
`CCC(C)N(C(=O)CNc1nnnn1-c1ccccc1)C(C)CC` (stereo not drawn) gave PrPC TRFRET -6.2 and CCHFV vOTU inh 0.2.
CNCC(=O)O was read as Yp Topo-I inh -3.8, PrP UTR inh 92.5*, PrPC TRFRET 7.4, CCHFV vOTU inh -2.5, PfHsp40 yeast 2.1 and PrP UTR cherry 8.1.
COc1ccc(-c2cc3nc(C)n(N)c(=O)c3s2)cc1 was read as Yp Topo-I inh -2.8, PrP UTR inh 90.6*, PrPC TRFRET 1.4, CCHFV vOTU inh -99.3, PfHsp40 yeast -6.7, BJeLR viability 98.8* and PrP UTR cherry 92.5*.
Cc1ccc(C(=O)C[n+]2ccccc2)cc1 was read as Yp Topo-I inh 5.5, PrP UTR inh 63.9*, PrPC TRFRET -5.1, CCHFV vOTU inh -18.6, PfHsp40 yeast -0.3, BJeLR viability 2.9 and PrP UTR cherry -6.7.
Screening COC(=O)c1ccc(Cn2cc(/C=C\[N+](=O)[O-])c3ccccc32)o1 returned Yp Topo-I inh 3.8, PrP UTR inh 52.2*, PrPC TRFRET -6.7, CCHFV vOTU inh -12.2, PfHsp40 yeast -0.5, BJeLR viability -10.6 and PrP UTR cherry -19.6.
O=C(O)Cc1sc(Nc2ccc(Cl)cc2)nc1-c1cccs1 was read as PrP UTR inh 88.3*, PrPC TRFRET 11.8, CCHFV vOTU inh 3.9, PfHsp40 yeast 0.9, BJeLR viability 2.7 and PrP UTR cherry -23.8.
`COc1ccc2c(c1)[C@@]1(OCCC=C[C@H]1C)C(=O)N2Cc1ccccc1C(F)(F)F` gave PrPC TRFRET -1.9 and CCHFV vOTU inh 8.1.
`COc1ccc(OC)c(C2C3=C(COC3=O)Nc3cc4c(cc32)OCO4)c1` (stereo not drawn) gave Yp Topo-I inh 2.3, PrP UTR inh 57.6*, PrPC TRFRET 13.1, CCHFV vOTU inh -14.8, PfHsp40 yeast 8.2, BJeLR viability 11.7 and PrP UTR cherry 89.8*.
COc1ccc(NC(=O)C(=O)NCC(c2ccco2)N2CCc3ccccc32)cc1 (stereo not drawn) was read as Yp Topo-I inh -3.7, PrP UTR inh 53.0*, PfHsp40 yeast 0.0, BJeLR viability 26.2 and PrP UTR cherry 79.9*.
`Cc1ccc2c(c1)[C@H]1[C@H](CO2)[C@H](c2ccccc2)[C@]2(C)C(=O)Nc3ccccc3C(=O)N12` gave Yp Topo-I inh 7.3, PrP UTR inh 3.8, PrPC TRFRET 10.5, CCHFV vOTU inh 11.7 and PfHsp40 yeast 0.1.
`CC12CC[C@H]3[C@@H](CCC4(O)C[C@H](O)CCC34/C=N/NC(=O)Cc3ccccc3)C1(O)CCC2C1=CC(=O)OC1` (stereo partly drawn) gave Yp Topo-I inh 24.5, PrP UTR inh -24.0, PrPC TRFRET 5.6, CCHFV vOTU inh -2.9, PfHsp40 yeast -0.1 and BJeLR viability 6.9.
`CC(=O)Nc1ccc(S(=O)(=O)NCC2CCN(C(=O)C(=O)c3cc4ccccc4o3)CC2)cc1` gave PrPC TRFRET -4.7 and CCHFV vOTU inh 0.5.
For Cc1ccc(Nc2nc(-c3c(C)nc4ncccn34)cs2)cc1 the results were Yp Topo-I inh 27.5, PrP UTR inh 66.8*, PrPC TRFRET -11.5, CCHFV vOTU inh -12.4, PfHsp40 yeast 2.0, BJeLR viability 43.9 and PrP UTR cherry 88.7*.
O=[N+]([O-])c1nn(-c2ccc3c(c2)OCCO3)n(O)c1=Nc1ccccc1 was read as Yp Topo-I inh -3.0, PrP UTR inh 81.3*, PrPC TRFRET -40.6, CCHFV vOTU inh 16.7, PfHsp40 yeast -0.2, BJeLR viability 5.3 and PrP UTR cherry 78.4*.
Screening Cc1nnc(NC(=O)c2cccc(F)c2)s1 returned Yp Topo-I inh -3.3, PrP UTR inh -14.7, PrPC TRFRET 0.3, CCHFV vOTU inh 26.4, PfHsp40 yeast 0.6 and BJeLR viability -1.0.
`COC(=O)C1=C(C)N(Cc2ccccc2C(F)(F)F)C(=NCc2ccc(C(F)(F)F)cc2)NC1c1ccc(C(F)(F)F)cc1` (stereo not drawn) gave PrPC TRFRET -1.1 and CCHFV vOTU inh 20.0.
Screening COc1cc(/C=C2/CC/C(=C/c3ccc(O)c(OC)c3)C2=O)ccc1O returned Yp Topo-I inh -10.8, PrP UTR inh -27.4, PrPC TRFRET -18.2, CCHFV vOTU inh 21.2, PfHsp40 yeast -0.3 and BJeLR viability 20.6.
Screening C[C@@H]1OC(C2CCCCC2)N(C)[C@H]2C[C@H]3c4cc(-c5ccc6c(c5)OCO6)ccc4CCN3C[C@@H]12 (stereo partly drawn) returned PrPC TRFRET -13.2 and CCHFV vOTU inh 2.2.
For Cc1cc(C)c(S(=O)(=O)Nc2ccc3c4c(cccc24)CC3)c(C)c1 the results were Yp Topo-I inh -7.0, PrP UTR inh 75.5*, PrPC TRFRET 16.1, CCHFV vOTU inh 6.6, PfHsp40 yeast 1.8, BJeLR viability 42.7 and PrP UTR cherry 89.1*.
Screening C[C@H]1CCC/C=C/C2C[C@H](O)CC2[C@H](O)/C=C/C(=O)O1 (stereo partly drawn) returned Yp Topo-I inh 0.6, PrP UTR inh 80.9*, PfHsp40 yeast -0.5, BJeLR viability 33.5 and PrP UTR cherry 89.6*.
COC(=O)[C@]12C[C@H](CC(=O)N3CCCCC3)C(=O)N(Cc3ccc(Cl)cc3Cl)C1=C[C@H](C(C)C)O[C@@H]2C1CC1 was read as PrPC TRFRET 6.6 and CCHFV vOTU inh -1.5.
For COc1cc2c3c(c1)C(C)=CC(C)(C)N3C(=O)C2=O the results were Yp Topo-I inh -8.9, PrP UTR inh 79.5*, PrPC TRFRET -18.6, CCHFV vOTU inh -2.3, PfHsp40 yeast 1.3, BJeLR viability 13.5 and PrP UTR cherry -2.1.
